Test results published in PubChem BioAssay AID686978 (National Center for Advancing Translational Sciences (NCATS), 2013).
Values joined by “and” are separate entries in the source; they are usually repeats but may differ in a detail not shown here. Equal values may be shown once. The whole screen tested about 420,000 compounds, of which about 64,000 (15%) were called active. Inconclusive results (about 27%) are left out. These entries were drawn from the full list. Values without a mark were called inactive. Calls come from the whole dose curve; as a rule, active = well fitted inhibition curve with a large enough effect; inconclusive = small, poorly fitted or top-dose-only effect; inactive = flat fitted curve, though single readings scatter.

Test: qHTS for Inhibitors of human tyrosyl-DNA phosphodiesterase 1 (TDP1): qHTS in cells in absence of CPT; note: nearly all actives have a fitted effect of over 55% in size
Settings: DT40 Tdp1-/- hTDP1 cells, no CPT, ATP luminescence, 48 h; activity change, negative = growth inhibition: at 46.2 µM (top of the series)
Outline: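 No-CPT arm: Tdp1-/-;hTDP1 DT40 cells (400/well) plus compounds, incubated ≥48 hr at 37 °C. Readout CellTiter-Glo luminescence.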
% is set by controls: 0 for no effect and ±100 for the full control effect; potency is the fitted concentration of half-maximal effect.

Row | Structure (SMILES) | activity change, negative = growth inhibition | Potency
1 | COC(=O)[C@H](C(C)C)n1c(C)c(C(C)=O)c(C(C)=O)c1C | -4.99% | –
2 | O=C(CCN1C(=O)c2ccncc2C1=O)Nc1cc(F)ccc1F | 2.57% | –
3 | Cc1ccc(S(=O)(=O)NCCC(=O)Nc2cccc(S(N)(=O)=O)c2)cc1C | -7.74% | –
4 | CS(=O)(=O)c1ccc(C(=O)OCC(=O)NNC(=O)COc2ccc(Cl)cc2)cc1 | -4.53% | –
5 | O=C(COC(=O)c1cnc(Cl)c(Cl)c1)NCc1ccco1 | 14.6% | –
6 | CC(C)(C)NS(=O)(=O)c1ccc(NC(=O)NC2CCCCC2)cc1 | -24.7% | –
7 | O=C(CCCN=C1NS(=O)(=O)c2ccccc21)OCC(=O)c1ccc(F)c(F)c1 | -2.32% | –
8 | COc1ccc(-c2ocnc2C(=O)Nc2ccc3c(c2)CCC3)cc1 | -22.7% | –
9 | CC(C)NC(=O)Nc1cccc2c1O[C@@H](CN(C)S(=O)(=O)c1ccc(F)cc1)[C@@H](C)CN([C@H](C)CO)C2=O | -21.8% | –
10 | O=C(CSc1cccc2cccnc12)N/N=C/c1cccnc1 | – | 4.11 µM (active)
11 | COc1ccc(NC(=O)CN(C)C(=O)CC2CCCCC2)cc1 | 2.34% | –
12 | Cc1ccc(F)cc1S(=O)(=O)Nc1cccc(C(=O)N2CCCC(C(N)=O)C2)c1 (centres undefined) | 18.7% | –
13 | O=S1(=O)CCC(NC(=S)SCc2ccccc2Br)C1 (centres undefined) | – | 18.4 µM (active)
14 | O=C(Nc1ccc2c(c1)OCCO2)C1CCCC1 | -24.7% | –
15 | COc1ccc(-c2noc(-c3ccc(C)cc3)n2)cc1 | -25.9% | –
16 | Cc1ccc(CCn2c3c(c4ccccc42)CN(C)CC3)cn1 | -10.9% | –
17 | COc1ccccc1NC(=O)/C=C/C(=O)O | 15% | –
18 | c1ccc(CCN2CN=C(Nc3nc4ccccc4o3)NC2)cc1 | -27.1% | –
19 | COc1ccc(CNC(=O)C(=O)N2CCC3(CC2)OCCN3S(=O)(=O)c2ccc(C)cc2)cc1 | -24.9% | –
20 | C=CCNC(=O)c1cc2nc(C3CC3)cc(C(F)F)n2n1 | 16.9% | –
21 | CCc1ccccc1N1CC(c2nc3ccccc3n2CCCCOc2ccccc2)CC1=O (centres undefined) | -19.2% | –
22 | Cc1cc(S(=O)(=O)NCc2ccccn2)c(Cl)cc1Cl | -22.2% | –
23 | CC(CNC(=O)c1ccc(Br)o1)NC(=O)c1ccc(Br)o1 (centres undefined) | – | 4.61 µM (active)

Row | Structure (SMILES) | activity change, negative = growth inhibition | Potency
24 | Fc1ccccc1CNC(=S)Nc1ccc(Cl)cc1 | – | 20.6 µM (active)
25 | O=C(NCCS(=O)(=O)NCc1ccc(Cl)cc1)c1ccccc1 | -6.22% | –
26 | Cc1nn(Cc2ccccc2Cl)c(C)c1NC(=O)Cn1nc([N+](=O)[O-])c(Cl)c1C | -1.09% | –
27 | CC(=O)C1=C(C)NC(=O)NC1c1ccc2c(c1)OCO2 (centres undefined) | 13.2% | –
28 | COc1ccc(NS(=O)(=O)c2ccc(NC(=O)c3ccc(N(C)S(C)(=O)=O)cc3)cc2)cc1 | – | 8.2 µM (active)
29 | COc1ccc(-n2ncc3c(SCC(=O)NNC(C)=O)ncnc32)cc1 | -27.9% | –
30 | CCOc1ccc(C(=O)Nc2ccncc2)cc1 | – | 18.4 µM (active)
31 | CN(CC(=O)N1CCN(c2ccccc2)CC1)S(=O)(=O)c1cccs1 | -22.1% | –
32 | Cc1ccc(S(=O)(=O)NCc2csc(C)n2)c(C)c1 | 2.86% | –
33 | O=C(COC(=O)Cn1cnc2ccccc2c1=O)NCc1ccccc1Cl | 2.41% | –
34 | COn1c(=O)c(=O)n(OC)c2ccccc21 | -4.75% | –
35 | CCOC(=O)c1c(NC(=O)c2cc(CC)on2)sc(C(C)=O)c1C | 4.96% | –
36 | N#CC1=C(N)OC2=C(C(=O)CCC2)C1C1CC=CCC1 (centres undefined) | -29% | –
37 | CN1/C(=c2/s/c(=C3/C(=O)N(c4ccccc4)NC3=Nc3ccccc3)n(C)c2=O)C(C)(C)c2ccccc21 | – | 11.6 µM (active)
38 | C[C@@H]1NS(=O)(=O)c2cc(Cl)ccc2O[C@@H]1c1ccccc1 | – | inactive
39 | O=C(NC1CCCC1)C(=O)c1c[nH]c2ccccc12 | 2.79% | –
40 | CN1C(=O)CN2CCc3ccccc3C2c2cc(Cl)ccc21 (centres undefined) | 0.961% | –
41 | COc1ccc(NC(=S)Nc2ccccc2Cl)cn1 | 2.18% | –
42 | CC(=O)Nc1ccc(OCCC[n+]2cccc(C(=O)[O-])c2)cc1 | -4.3% | –
43 | CCOC(=O)COc1cc(O)c2c(=O)cc(-c3ccccc3)oc2c1 | -1.32% | –
44 | COc1ccc(C(=O)NNS(=O)(=O)c2ccc(C)cc2)cc1 | -3.48% | –
45 | O=[N+]([O-])c1cccc(S(=O)(=O)N2CCCCCC2)c1 | -29.9% | –
46 | CCCN(C(=O)CSc1nnc(N)s1)c1c(N)n(Cc2ccccc2)c(=O)[nH]c1=O | -9.5% | –

Row | Structure (SMILES) | activity change, negative = growth inhibition | Potency
47 | CCOC(=O)C1CCN(c2csc3ccc(C)cc3c2=O)CC1 | -8.13% | –
48 | CC1(C)Cc2nc3sc4c(SCC(=O)NC(c5ccccc5)c5ccccc5)ncnc4c3cc2CO1 | – | 8.2 µM (active)
49 | O=C(OCC(=O)N1CCN(c2ccccc2)CC1)c1ccc([N+](=O)[O-])s1 | – | 4.61 µM (active)
50 | CCNC(=O)COC(=O)/C=C/c1c(C)nn(Cc2cccc(OC)c2)c1Cl | -26.6% | –
51 | O=C1CCCC2=C1C(c1cccs1)CC(=O)N2c1ccc(F)cc1 (centres undefined) | -1.99% | –
52 | CC(C)(C)c1ccc(C(=O)N2CCN(CCNC(=O)C(=O)Nc3ccc(F)cc3)CC2)cc1 | – | 10.3 µM (active)
53 | Cc1ccc(N2C(=O)C3C4C=CC(CC4)C3C2=O)cc1Cl (centres undefined) | -6.19% | –
54 | C/C(Nc1ccc2oc(=O)ccc2c1)=C1/C(=O)CC2[C@@H]1C2(C)C (some centres undefined) | -12.6% [at 9.04 µM] | –
55 | CC1CC2=C(CC1/C=N/NC(N)=S)C(C)(C)CCC2 (centres undefined) | – | 3.26 µM (active)
56 | Cc1nccn1-c1ccc(NC(=O)[C@H]2O[C@@H](n3cnc4c(N)ncnc43)[C@H](O)[C@@H]2O)cc1 | 1.47% | –
57 | CS(=O)(=O)N1CCN(c2cccc(Cl)n2)CC1 | -12.8% | –
58 | O=S(=O)(NC1CCCCC1)c1ccc(F)c2ccccc12 | -15.1% | –
59 | COc1ccccc1-c1nc(N2CCN(C)CC2)c2ccccc2n1 | 7.74% | –
60 | O=S(=O)(c1cccc(-c2nnc3n2CCCCC3)c1)N1CCOCC1 | -7.8% | –
61 | O=C(NC1CCN(Cc2ccccc2)CC1)c1c(F)cccc1F | -0.567% | –
62 | O=C1CC2(CCCC2)Oc2ccc(Cl)cc21 | 5.04% | –
63 | COc1ccc(CNC(=O)C2=Cc3cccc(OC)c3OC2)cc1OC | -19.7% | –
64 | CC1(C(=O)Nc2cccc3cccnc23)CCN1C(=O)CCC1CCCC1 (centres undefined) | – | 16.4 µM (active)
65 | COc1ccc(C)cc1S(=O)(=O)Nc1cccc(Cl)c1Cl | -19.3% | –
66 | Fc1ccc(CNc2nc3ccccc3n3nnnc23)cc1 | -27.9% | –
67 | Cc1cccc(C)c1Nc1c(-c2ccccc2O)nc2ncccn12 | – | 18.4 µM (active) and 23.1 µM (active)
68 | O=C(CSc1nc(-c2cccc(F)c2)[nH]c1-c1ccccc1)Nc1ccc2c(c1)OCO2 | – | 10.3 µM (active)
69 | Cc1ccc2nc3c(cc(C(=O)NCCc4ccccc4)c(=N)n3CC3CCCO3)c(=O)n2c1 (centres undefined) | – | 20.6 µM (active)
